Data as given in PubChem BioAssay AID977606 (Broad Institute, 2014).
Among all 1,500 compounds or so, about 430 (29%) were called active. How the calls were made is not given here. Only a sample is shown. Results with a measured potency or affinity are listed apart.

Assay: glucose-independent GLuc insulin release activation – cell-based, INS-1E, Gaussia luciferase, luminescence, cherry-pick, counter-screen for glucose-dependent insulin secretion activators, dose response (AID 977606)
Conditions: INS-1E Gaussia luciferase insulin secretion, no glucose, 100% = twice neutral-control luminescence; series mostly up to 35 µM
In the case of Cc1cc(C)n2ncc(-c3cccc(Br)c3)c2n1, the outcome is reported as “inactive”. With CCN(CC)C(=O)Cn1c(=O)oc2ccccc21 the outcome was “inactive”. With COC(=O)N1CCCCC1c1cc(C(=O)NCc2ccc(Cl)c(Cl)c2)no1 (stereo not drawn) the outcome was “inactive”. With c1ccc2c(N3CCCCC3)nc(N3CCCC3)nc2c1 the outcome was “inactive”. For CCOC(=O)c1nc(-c2ccccc2)oc1N(C)C, the outcome was “inactive”. With CCOC(=O)c1sc2nc(C)[nH]c(=O)c2c1C the outcome was “inactive”. For COc1ccc(Cc2nnc(-c3ccccc3)o2)cc1, the outcome was “inactive”. For CCCc1nc2n[nH]c(N)c2c2c1COC(C)(C)C2, the outcome was “inactive”. In the case of O=C(COc1nncc2ccccc12)NCC(F)(F)F, the outcome is reported as “inactive”. With O=C(c1cccc(F)c1)N1CCCc2ccccc21 the outcome was “inactive”. For CCOc1ccc(CCNC(=O)COc2cccc(-n3cnnn3)c2)cc1OCC, the outcome was “inactive”. For COCc1ccc(C(=O)NC2CCSc3ccccc32)cc1 (stereo not drawn), the outcome was “inactive”. In the case of COc1ccc(-c2ccc(=O)n(CC(=O)NC3CCc4ccccc43)n2)cc1OC (stereo not drawn), the outcome is reported as “inactive”. For CCOc1ccc(C(=O)NCC(=O)OCCN2C(=O)c3ccccc3C2=O)cc1OCC, the outcome was “inactive”. In the case of CCOc1ncccc1C(=O)Nc1ncc(C)s1, the outcome is reported as “inactive”. In the case of Cc1cc(NCc2ccccn2)nc2ccccc12, the outcome is reported as “inactive”. For O=C(O)CCCC(=O)N1CCN(c2nc(-c3ccccc3)c3ccccc3n2)CC1, the outcome was “inactive”. With C/C=C1\COC(C(=O)NCc2ccccc2)(C(F)(F)F)C=C1C=C1CCCCC1 (stereo not drawn) the outcome was “inactive”. For CC1=NS(=O)(=O)NC(C)(C)C1, the outcome was “inactive”. For COc1ccc(C2=Nn3c(nnc3-c3ccccc3OC)SC2)cc1OC1CCOC1 (stereo not drawn), the outcome was “inactive”. With Cc1ccc2nc(Cl)nc(-c3ccccc3)c2c1 the outcome was “inactive”. In the case of Cc1ccc2nc(N/N=C/c3ccccc3C#N)nc(-c3ccccc3)c2c1, the outcome is reported as “inactive”. For CCOc1ccc(CCNC(=O)CCNC(=O)c2ccco2)cc1OCC, the outcome was “inactive”. In the case of COc1ccc(CCNC(=O)CCc2ccccc2O)cc1OC, the outcome is reported as “inactive”. In the case of COc1ccc(CCNC(=O)CCc2ccccc2)cc1OC, the outcome is reported as “inactive”. For N=c1n(CCN2CCCCC2)c2ccccc2n1CC(O)COc1ccccc1 (stereo not drawn), the outcome was “inactive”. For Clc1cc(NC2CCCCC2)ncn1, the outcome was “inactive”. For COc1cccc(-c2cc(C(F)(F)F)nc(-n3cncn3)n2)c1, the outcome was “inactive”. With CN(C)S(=O)(=O)c1cccc(-c2csc(N/N=C/c3ccco3)n2)c1 the outcome was “inactive”. In the case of Cc1cc(=O)n(Cc2ccccc2)c2ccccc12, the outcome is reported as “inactive”. For COc1ccc(CNC(=O)CCn2c(=O)oc3ccccc32)c(OC)c1, the outcome was “inactive”. For CC1(c2ccc(OC(F)F)cc2)NC(=O)N(CC(=O)Nc2cccc(S(N)(=O)=O)c2)C1=O (stereo not drawn), the outcome was “inactive”. In the case of CCCn1nc(C(=O)NC2CCCC2)c2ccccc2c1=O, the outcome is reported as “inactive”. For O=c1[nH]nc(-c2ccccc2)c2ccccc12, the outcome was “inactive”. With COc1ccc(CCN(C)C(=O)COc2cccc(-n3cnnn3)c2)cc1OC the outcome was “inactive”. With CNc1nc(OCC#N)nc(N2CCCCC2)n1 the outcome was “inactive”. With Cc1ccc(-n2nnnc2SCc2ccc(C(=O)O)cc2)cc1C the outcome was “inactive”. In the case of C=CCNC(=S)Nc1ccc2cn[nH]c2c1, the outcome is reported as “inactive”. For O=S(=O)(N1CCOCC1)n1c(Cc2ccccc2)nc2ccccc21, the outcome was “inactive”. For O=C(Nc1ccc(F)cc1)N1CCCCN2[C@@H](CO)[C@@H](c3ccc(C#Cc4ccccc4)cc3)[C@@H]2C1, the outcome was “inactive”. In the case of CCN(CC(=O)Nc1ccccc1OC)C(=O)C1CCCC1, the outcome is reported as “inactive”. In the case of COc1ccc(C2=Nn3c(nnc3-c3ccccc3OC)SC2)cc1OCC1CC1, the outcome is reported as “inactive”. With COc1ccc(C2=NN(C(=O)CCCC(=O)O)C(c3cccs3)C2)cc1OC (stereo not drawn) the outcome was “inactive”. With O=c1[nH]nc(-c2cccs2)c2ccccc12 the outcome was “inactive”. In the case of CCCc1cc(=O)n2[nH]c(C)c(-c3ccc(Cl)cc3)c2n1, the outcome is reported as “inactive”. For CCN1CCN(c2ccc(S(=O)(=O)N3CCCCC3)cc2NC(=O)c2cc3ccccc3o2)CC1, the outcome was “inactive”. With COc1ccc(NC(=O)c2csc(C)c2)cc1OC the outcome was “inactive”. For CCNC(=O)C1(C)CCCN1C(=O)c1cc(OC)c(OC)c(OC)c1 (stereo not drawn), the outcome was “inactive”. With COc1ccc(Nc2c3c(nc4ccccc24)CCC3)cc1 the outcome was “inactive”. With COc1ccc(/C=N/NC(=O)CN(C2=NS(=O)(=O)c3ccccc32)c2ccccc2)cc1OC the outcome was “inactive”. In the case of O=C(O)COc1ccccc1-c1ccccc1, the outcome is reported as “inactive”. With CCN(c1ccccc1)c1nc(Cl)nc2c1cnn2C the outcome was “inactive”. For COCCNC(=O)c1cc2c(c(-c3cccc(C#Cc4ccc(OC)c(OC)c4)c3)n1)[C@H](CCO)N(S(=O)C(C)(C)C)C2 (stereo partly drawn), the outcome was “inactive”. In the case of COc1ccc(C(=O)C2CCCN(C(=O)c3n[nH]c4c3CCCC4)C2)cc1OC (stereo not drawn), the outcome is reported as “inactive”. With Cn1c(=O)[nH]c(=O)c2c1nc(N1CCCCC1)n2C/C=N/Nc1ccc(C(=O)O)cc1 the outcome was “inactive”. For Cc1cc(-c2ccc(S(=O)(=O)N3CCN(C)CC3)s2)on1, the outcome was “inactive”. For Cc1cccc(C)c1NC(=O)NC1CCc2ccccc21 (stereo not drawn), the outcome was “inactive”. In the case of COC(=O)c1ccc(C)c(-n2c(=O)n(Cc3ccccc3)c(=O)c3[nH]cnc32)c1, the outcome is reported as “inactive”. In the case of COC(=O)c1scc(C)c1NC(=O)CC1NCCNC1=O (stereo not drawn), the outcome is reported as “inactive”. With O=C(c1ccccc1)c1ccc2ccccc2n1 the outcome was “inactive”. For COc1ccc(CCNC(=O)NS(=O)(=O)c2ccc(C)cc2)cc1OC, the outcome was “inactive”. With COc1cc2c(cc1OC)C(CSc1ccccc1C(=O)O)=NC(C)(C)C2 the outcome was “inactive”. With Cc1cccc2[nH]c3c(N4CC=C(c5ccc(F)cc5)CC4)ncnc3c12 the outcome was “inactive”. For COc1cc(C)c(C)cc1S(=O)(=O)N1CCCCC1c1cccnc1 (stereo not drawn), the outcome was “inactive”. In the case of C[C@@H]1CC2=C(C(=O)OC(C)(C)O2)[C@H](c2ccc(F)cc2)O1, the outcome is reported as “inactive”. For CCCCn1c(=O)n(C)c(=O)c2c3c(sc21)COC(C)(C)C3, the outcome was “inactive”. With CCOC(=O)c1csc(-c2ccc(OC)c(OC)c2)n1 the outcome was “inactive”. With COc1ccc(-c2cc(C(=O)N3CCCCCC3)no2)cc1OC the outcome was “inactive”. In the case of C[C@@H]1CN([C@H](C)CO)C(=O)CCCn2cc(nn2)CO[C@H]1CN(C)S(=O)(=O)c1cccs1, the outcome is reported as “inactive”. In the case of CCOc1ccc(-c2noc(CCC(=O)NC)n2)cc1OCC, the outcome is reported as “inactive”. For CCOc1cc(C(=O)N(C)CC(=O)Nc2cccc3ccccc23)ccc1OC, the outcome was “inactive”. With COc1cc2c(cc1OC)-c1cc(Nc3ccccc3C)nc(=O)n1CC2 the outcome was “inactive”. For CCOc1ccc(CCNC(=O)COC(=O)c2ccc(C)s2)cc1OCC, the outcome was “inactive”. For COc1ccc(C(=O)C2CCCN(Cc3cccn3-c3nccs3)C2)cc1OC (stereo not drawn), the outcome was “inactive”. With CN(C)C(=O)c1ccc(-c2ccc([C@@H]3[C@@H](CO)N4C(=O)CN(C(=O)C5CC5)C[C@@H]34)cc2)cc1 the outcome was “inactive”. For Cc1c(O)cnc2nn(-c3ccccc3)c(=N)n12, the outcome was “inactive”. With CCOC(=O)Cc1cc(=O)n2[nH]c(-c3ccc(C)cc3)cc2n1 the outcome was “inactive”. For CN(C)c1ccc(/C=N/NC(=O)c2ccccc2Cl)cc1, the outcome was “inactive”. In the case of CC(C)Oc1ccc(Br)cc1C(=O)N/N=C/c1c[nH]c2ccccc12, the outcome is reported as “inactive”. In the case of CCNc1nc(Oc2ccc(C#N)cc2)cc(C(F)(F)F)n1, the outcome is reported as “inactive”. With COc1ccc2oc(-c3ccncc3)cc(=O)c2c1 the outcome was “inactive”. In the case of O=C(Nc1ccc(NC(=O)c2cccs2)cc1)c1ccc2c(c1)OCO2, the outcome is reported as “inactive”. With O=C(Nc1ccc2oc(-c3cccnc3)nc2c1)c1ccc2c(c1)OCCO2 the outcome was “inactive”. With CCNc1nc(NCC)nc(N(C#N)C(C)C)n1 the outcome was “inactive”. In the case of O=C(NC1CCCC1)c1ccc(Cl)c(S(=O)(=O)N2CCOCC2)c1, the outcome is reported as “inactive”. With COc1ccc(C(=O)N2CCc3cc(OC)c(OC)cc3C2c2ccc(OC)c(OC)c2)cc1OC (stereo not drawn) the outcome was “inactive”. For O=C(NCc1cccnc1)c1cccc(S(=O)(=O)NCc2ccccc2)c1, the outcome was “inactive”. For COc1ccc(C(=O)Nc2ccccc2C(=O)NCc2cccnc2)cc1OC, the outcome was “inactive”. In the case of Clc1ccc(-c2cc(CN3CCOCC3)no2)cc1, the outcome is reported as “inactive”. In the case of Cc1cc(C)n(CC(=O)n2c3ccccc3c3ccccc32)n1, the outcome is reported as “inactive”. For O=C(c1cccs1)N(Cc1ccc(Cl)cc1)C1CCS(=O)(=O)C1 (stereo not drawn), the outcome was “inactive”. With COc1ccc(C(=O)OCC(=O)NC(=O)NC2CCCC2)cc1OC the outcome was “inactive”. For O=C(O)c1ccc(-n2nnnc2SCc2ccccc2F)cc1, the outcome was “inactive”. With O=C(Nc1ccccc1)Nc1nnc(-c2cccs2)s1 the outcome was “inactive”. In the case of O=C(c1ccco1)N(Cc1ccc(Cl)cc1)C1CCS(=O)(=O)C1 (stereo not drawn), the outcome is reported as “inactive”. With O=C(COc1ccccc1Cl)NNC(=O)c1ccc2nc[nH]c2c1 the outcome was “inactive”. With COc1ccccc1N(CC(=O)NCC1CCCO1)C(=O)CNS(=O)(=O)c1ccc(Cl)cc1 (stereo not drawn) the outcome was “inactive”. In the case of Cc1cc(C)cc(N(C(=O)C(F)(F)F)C(C(=O)NC2CCCCC2)c2cccs2)c1 (stereo not drawn), the outcome is reported as “inactive”. In the case of O=C(NCc1ccccn1)c1ccccc1OCc1ccc(Cl)cc1Cl, the outcome is reported as “inactive”. With COc1ccc2oc(=O)c(C(=O)NCc3ccccn3)cc2c1 the outcome was “inactive”. For CC1CCC(NC(=O)C2COc3ccccc3O2)CC1 (stereo not drawn), the outcome was “inactive”. With CCCCOC(=O)c1cc(-c2ccc(/C=N/n3cnnc3)o2)ccc1Cl the outcome was “inactive”. For C=CCc1ccc(OCCOc2ccc(/C=N/n3cnnc3)cc2OCC)c(OC)c1, the outcome was “inactive”. With N#Cc1c(-c2ccco2)cc(C2CC2)nc1N the outcome was “inactive”. For COc1cc2c(cc1OC)C(Nc1ccccc1)=NC(C)(C)C2, the outcome was “inactive”. For O=C(NCC1(O)CCCCC1)C1CCC(=O)N(Cc2ccccc2F)C1 (stereo not drawn), the outcome was “inactive”. For NC1=NC(=O)C(Cc2ccc(F)cc2)S1 (stereo not drawn), the outcome was “inactive”. With COc1cc(OC)c(OC)cc1/C=N/n1c(C)nc2ccccc2c1=O the outcome was “inactive”. In the case of O=C1Nc2cnc(Cl)nc2Nc2ccccc21, the outcome is reported as “inactive”. For COc1ccc(-c2cc(C(=O)N(C)Cc3ccc(OC)c(OC)c3OC)c3ccccc3n2)cc1OC, the outcome was “inactive”. For COc1ccc(CN(C)C(=O)c2cc(-c3ccc(OC)c(OC)c3)nc3ccccc23)c(OC)c1, the outcome was “inactive”. For COc1ccc(F)cc1C(=O)C1CCCN(C(=O)c2ccc(C(C)=O)s2)C1 (stereo not drawn), the outcome was “inactive”. In the case of Clc1ccc(OCCn2ccnc2)c(Cl)c1, the outcome is reported as “inactive”.
